Most compounds without a hit are left out; they make up all but 12% or so of the library.
HP1b binding inh = HTS for Inhibitors of HP1-beta Chromodomain Interactions with Methylated Histone Tails. 0.56% of 390,000 active. AlphaScreen HP1-beta / biotin-H3K9me3 peptide binding. Potency, µM (doses to about 114 µM), for inactives: at the highest dose activity change, negative = inhibition, actives largely listed as inhibitors. Chromobox protein homolog 1 (Homo sapiens), P83916; also: nearly all actives have a fitted effect of over 70% in size
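Compound inhibition of the preformed complex between 50 nM HP1-beta and 50 nM biotinylated H3K9me3 peptide was read by AlphaScreen. Buffer was PBS pH 7.4 with 0.01% Tween-20. Incubations ran 30 min at room temperature, with 10 ug/mL donor/acceptor beads.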
G9a inh = qHTS Assay for Inhibitors of Histone Lysine Methyltransferase G9a. G9a H3K9 monomethylation, AlphaScreen, 2 h. Potency, µM (titrated, usually from 102 µM), inactives show at the top dose activity, negative = inhibition, hits mostly inhibitors. 8.8% of 350,000 active. AID 504332, 2011; also: % is scaled to controls: 0 for no effect and ±100 for the full control effect; nearly all actives have a fitted effect of over 75% in size
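G9a (20 nM) was preincubated 15 min with compound, then reacted 2 h at room temperature with 500 nM biotin-H3K9 peptide and 20 µM SAM. Monomethyl-H3K9 detected by AlphaScreen using anti-H3K9me1 antibody.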
L3MBTL1 block = qHTS Assay for the Inhibitors of L3MBTL1. 0.66% of 230,000 active. AlphaScreen L3MBTL1–H3K9me1 peptide binding. Lethal(3)malignant brain tumor-like protein 1 (Homo sapiens), Q9Y468. Potency, µM (doses to about 57.1 µM), for the others: at the highest dose activity, negative = inhibition, usual class: inhibitors; also: % is scaled to controls: 0 for no effect and ±100 for the full control effect; nearly all actives have a fitted effect of over 60% in size
Target sequence (Q9Y468 whole entry, looked up): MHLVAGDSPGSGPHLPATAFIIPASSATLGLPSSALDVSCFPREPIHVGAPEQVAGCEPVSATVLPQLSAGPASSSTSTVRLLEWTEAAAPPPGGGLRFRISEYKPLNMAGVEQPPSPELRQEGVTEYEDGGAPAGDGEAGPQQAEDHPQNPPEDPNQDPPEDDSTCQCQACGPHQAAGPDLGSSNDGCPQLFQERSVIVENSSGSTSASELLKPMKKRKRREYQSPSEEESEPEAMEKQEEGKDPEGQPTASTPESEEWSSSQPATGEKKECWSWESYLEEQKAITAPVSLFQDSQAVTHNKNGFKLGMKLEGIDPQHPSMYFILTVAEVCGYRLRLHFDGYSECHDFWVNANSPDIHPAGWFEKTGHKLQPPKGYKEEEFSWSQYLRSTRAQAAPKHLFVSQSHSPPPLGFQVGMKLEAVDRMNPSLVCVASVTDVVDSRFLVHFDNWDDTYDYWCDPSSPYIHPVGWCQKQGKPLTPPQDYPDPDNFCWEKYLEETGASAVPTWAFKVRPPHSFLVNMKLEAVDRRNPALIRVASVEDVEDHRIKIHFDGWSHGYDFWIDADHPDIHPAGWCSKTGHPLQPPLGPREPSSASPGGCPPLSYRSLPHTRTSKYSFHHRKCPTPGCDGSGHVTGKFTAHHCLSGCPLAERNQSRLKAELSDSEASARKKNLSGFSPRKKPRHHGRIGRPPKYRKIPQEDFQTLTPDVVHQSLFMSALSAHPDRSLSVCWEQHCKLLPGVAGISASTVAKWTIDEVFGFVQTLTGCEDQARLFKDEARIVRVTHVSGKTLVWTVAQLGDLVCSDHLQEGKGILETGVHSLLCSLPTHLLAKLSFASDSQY
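Displacement of a biotinylated histone H3(1-15) peptide monomethylated at Lys9 (75 nM) from L3MBTL1 (50 nM) was measured by AlphaScreen after a 30 min room-temperature compound incubation; cefsulodin titration served as intraplate control.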
JMJD2A Tudor inh = qHTS Assay for Inhibitors of JMJD2A-Tudor Domain; Lysine-specific demethylase 4A (Homo sapiens), O75164; AlphaScreen JMJD2A-Tudor / H3K4me3 peptide binding; Potency, µM (titrated, usually from 114 µM), for the others: at the highest dose activity change, negative = inhibition, most hits filed as inhibitors; 4.4% of 390,000 active; also: % is scaled to controls: 0 for no effect and ±100 for the full control effect; nearly all actives have a fitted effect of over 50% in size
BAZ2B block = qHTS Assay for Inhibitors of BAZ2B; Bromodomain adjacent to zinc finger domain protein 2B (Homo sapiens), Q9UIF8; Potency, µM (top dose mostly 114 µM), for inactives: at the top dose activity change, negative = inhibition, hits mostly inhibitors; AID 504333, 2011; AlphaScreen BAZ2B-H3K14Ac peptide displacement; 4.4% of 360,000 active; also: % is scaled to controls: 0 for no effect and ±100 for the full control effect; nearly all actives have a fitted effect of over 60% in size
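Protein-peptide AlphaScreen: BAZ2B 50 nM, b-H3K14Ac 50 nM, 1x PBS pH 7.4 + 0.01% Tween-20. Preincubation 30 min RT; cpd 30 min RT (top 110 uM); beads 20 min RT, light-protected.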
Sfp inh = qHTS Assay for Inhibitors of Bacillus subtilis Sfp phosphopantetheinyl transferase (PPTase). 4'-phosphopantetheinyl transferase ffp (Bacillus subtilis), Q9F4F7. Biochemical Sfp PPTase activity, qHTS. Potency, µM, inactives show largest response in the series, negative = inhibition, actives largely listed as inhibitors. 3.5% of 310,000 active. AID 1490, 2009;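 also: the enzyme is Sfp with the accession as filed and its product quenches rhodamine fluorescence; 0% = enzyme reaction without inhibitor and -100% = no enzyme wells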
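Compounds were incubated with enzyme (final 15 nM) for 15 min at room temperature before substrate addition started the reaction. Fluorescence at 525 nm excitation, 598 nm emission was recorded immediately and after 30 minutes.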
Active calls of the source: *; ? = inconclusive; nt = not tested or not shown; ! = not confirmed by another sample; [ ] = dose if it differs, or a comment. Calls follow the shape of the dose curve; as a rule, active = well fitted curve in the direction sought with a large enough effect; inconclusive = small, poorly fitted or top-dose-only effect, or another doubt; inactive = no such curve, though single readings can be large; an effect the other way counts as inactive or inconclusive. Potency is read from the fitted curve at half-maximal effect.

SMILES	HP1b binding inh	G9a inh	L3MBTL1 block	JMJD2A Tudor inh	BAZ2B block	Sfp inh
CC(Nc1cccc([N+](=O)[O-])c1)C(=O)Nc1ccc(S(=O)(=O)N2CCCC2)cc1 (centres undefined)	3%	50µM*	0%	-32%	-9%	nt
CC(C)CC(NC(=O)C1CCCCC1)C(=O)NC(C)c1ccccc1 (centres undefined)	11%	-32%	nt	-14%	-12%	3%
C=CCn1c(/N=C/c2ccc(OC)cc2)nc2ccccc21	20%	-49%	nt	-11%	-24%	6%
COc1ccc(-c2ccc3c(c2)S(=O)(=O)c2cccc(C(=O)NC4CCCC4)c2C3=O)cc1OC	41%	-3%[0.501 µM]	0%	-6%	6%	nt
CC1(C)OC(C)(C)/C(=C/Nc2ccc(O)cc2)C1=O	-27%	8.9µM*	?	?	?	?
Cc1cc(C([O-])=C(C(=S)Nc2ccccc2)[n+]2ccccc2)c(C)n1-c1ccccc1	?	nt	nt	32µM*	nt	nt
CN(C)c1ccc(N/C=C/C(=O)c2ccco2)cc1	-38%	7.1µM*	nt	?	35µM*	56µM*
Nc1cccc(-c2nc3ccc(C(=O)c4ccccc4)cc3[nH]2)c1	-11%	nt	-13%	?	50µM*	3%
CCOC(=O)N1CCC(NC(=S)Nc2ccc3nc(N4CCN(CC)CC4)cc(C)c3c2)CC1	16%	25µM*	nt	-18%[11.4 µM]	?	10%
O=C(CCCn1c(=O)c2cccn2c2ccccc21)Nc1cc(C(F)(F)F)ccc1Cl	-2%	-2%[59 µM]	nt	-11%	-1%	nt
O=C1Cc2ccccc2Sc2cc(OCCCN3CCCCC3)ccc21	5%	?	?	-25%	-9%	-4%
CCCN(C(=O)Cn1c(=O)oc2cc(Cl)ccc21)c1ccc(C(C)C)cc1	55%	?	nt	18%	-12%	nt
O=C(Nc1ccc(F)c(Cl)c1)N1CCN(C(=O)c2nsc3ccccc23)CC1	37%	-1%[59 µM]	nt	-1%	1%	nt
COc1ccc(N2CCN(CCC(O)c3ccc4ccccc4c3)CC2)cc1 (centres undefined)	?	40µM*	nt	50µM*	22%	-12%
C(=N\N1CCN(Cc2ccccc2)CC1)/c1ccc(-c2ccccc2)cc1	20%	-8%	-3%[11.4 µM]	-22%	-12%	6%
COc1ccc(C2C(C(=O)/C=C/c3ccco3)=C(O)C(=O)N2CCN2CCOCC2)cc1 (centres undefined)	17%	?	-17%	-34%	79µM*	-30%
O=c1oc2ccccc2c2oc3cc(O)c(O)cc3c12	?	nt	?	7.9µM*	40µM*	?
CCCCC1=CC2=C(c3ccco3)C(=O)C(C)(OC(=O)c3ccc(OC)cc3)C(=O)C2=CN1Cc1ccccc1 (centres undefined)	15%	-39%[59 µM]	nt	?	?	45µM*!
CC1(C)Cc2nc3sc(C(=O)NCCCO)c(N)c3cc2CS1	19%	25µM*	-10%	-24%	?	40µM*
Cc1cc(C)c2cc3c(N)c(C(=O)N4CCc5ccccc5C4)sc3nc2c1	15%	10µM*	1%	-16%	3%	-16%
O=C(c1cccc(Cl)c1)N1CCN(C2CCCCCC2)CC1	25µM*	20µM*	-5%	7.9µM*	45µM*	-9%
COc1ccccc1CNc1ccc(CNc2ncn[nH]2)cc1	20%	-45%	-16%	?	?	24%
O=C1CSC(c2ccc(Cl)cc2)N1C1CCCCC1 (centres undefined)	30%	13%[59 µM]	nt	3%	7%	9%
CCCCOc1ccc(C(=O)NNC(=S)NC(=O)CC)cc1	39%	20µM*	19%	?	9%	-5%
COc1ccc(/C=N/N(Cc2ccccc2)c2ccccc2)cc1O	40µM*	28µM*	?	10µM*	28µM*	18%
SMILES	HP1b binding inh	G9a inh	L3MBTL1 block	JMJD2A Tudor inh	BAZ2B block	Sfp inh
COc1ccc2c(c1)c1c(c(=O)n(-c3ccc(OC)c(OC)c3)c(=O)n1CC(=O)N1CCCC1)n2C	9%	-32%[59 µM]	nt	-9%	-18%	nt
CC(=O)C1=C(O)C(=O)N(CCCO)C1c1ccccc1 (centres undefined)	5%	?	nt	?	?	71µM*
CCCCC1=CC2=C(c3ccco3)C(=O)C(C)(OC(=O)c3ccc(OC)cc3)C(=O)C2=CN1CCOC (centres undefined)	-38%	?	nt	?	40µM*	-7%
COc1ccc(-c2ccc(OC)cc2)cc1	30%	0%[59 µM]	35%	6%	44%	-10%
COc1ccc(CNC(=O)c2sc3nc4n(c(=O)c3c2C)CCCC4)cc1	56%	14µM*	nt	89µM*	45µM*	nt
CCOC(=O)c1ccc(COC(=O)c2ccc3c(c2)-c2ccccc2C3=O)cc1	24%	0%[59 µM]	0%	-17%	7%	3%
Nc1nc(NC2CC2)c2ncn([C@H]3C=C[C@@H](CO)C3)c2n1	nt	?	nt	nt	nt	4%
O=S(=O)(Nc1ccc(N2CCOCC2)cc1)c1ccc(F)cc1F	-19%	-3%	2%	-18%	-3%	21%
CC(=O)N1CCCC1c1nc2ccccc2n1Cc1cccc(C)c1 (centres undefined)	28%	?	nt	-12%	-2%	nt
CC(=O)c1ccc(N2CCN(c3ncnc4c3c(-c3ccccc3)cn4-c3ccc(C)c(Cl)c3)CC2)cc1	-8%	8%[59 µM]	nt	-26%	-19%	nt
CC(=N)c1c(O)c2ccccc2oc1=O	19%	5%	nt	-8%	-18%	5%
COC(=O)c1cc(NS(=O)(=O)c2ccc(N3CCC(C)CC3)c([N+](=O)[O-])c2)cc(C(=O)OC)c1	50µM*	?	-22%	22µM*	?	11%
COc1cc(SC)ccc1C(=O)Nc1ccc2c(c1)OCCO2	3%	50µM*	2%	-14%	-22%	-8%
CSc1ccc(CCNC(=O)NCc2noc3ccccc23)cc1	27%	-1%[59 µM]	nt	-14%	-25%	nt
c1ccc(Nc2c(-c3ccccc3)nc3ncccn23)cc1	3%	-19%[59 µM]	nt	-4%	-24%	nt
COc1cccc(Nc2ncc3nc(-c4cccs4)c(=O)n(-c4ccccc4)c3n2)c1	nt	-5%[0.501 µM]	nt	nt	nt	-22%
CCCC(=O)NC(NC(=S)Nc1ccc(S(N)(=O)=O)cc1)C(Cl)(Cl)Cl (centres undefined)	5%	45µM*	-3%	-15%	2%	-3%
CCOC(=O)c1c(NC(=O)c2ccncc2)sc(C)c1C	19%	16µM*	9%	-21%	-8%	22µM*

Screening data (PubChem BioAssay)
